Screens deposited in PubChem by National Center for Advancing Translational Sciences (NCATS).
RORg inh – inhibitors of mouse ROR gamma transcriptional activity; Drosophila S2 Gal4-RORgamma UAS-luciferase reporter, 20 h; Potency, µM (titrated, usually from 53.6 µM), for inactives: at the top dose activity change, negative = inhibition, hits mostly inhibitors; 310,000 compounds, 5.4% hits; AID 2551; also: potency is read from the fitted curve at half-maximal effect; % is scaled to controls: 0 for no effect and ±100 for the full control effect; nearly all actives have a fitted effect of over 60% in size
Target sequence (P51450 whole entry, looked up, the tested form may be a part): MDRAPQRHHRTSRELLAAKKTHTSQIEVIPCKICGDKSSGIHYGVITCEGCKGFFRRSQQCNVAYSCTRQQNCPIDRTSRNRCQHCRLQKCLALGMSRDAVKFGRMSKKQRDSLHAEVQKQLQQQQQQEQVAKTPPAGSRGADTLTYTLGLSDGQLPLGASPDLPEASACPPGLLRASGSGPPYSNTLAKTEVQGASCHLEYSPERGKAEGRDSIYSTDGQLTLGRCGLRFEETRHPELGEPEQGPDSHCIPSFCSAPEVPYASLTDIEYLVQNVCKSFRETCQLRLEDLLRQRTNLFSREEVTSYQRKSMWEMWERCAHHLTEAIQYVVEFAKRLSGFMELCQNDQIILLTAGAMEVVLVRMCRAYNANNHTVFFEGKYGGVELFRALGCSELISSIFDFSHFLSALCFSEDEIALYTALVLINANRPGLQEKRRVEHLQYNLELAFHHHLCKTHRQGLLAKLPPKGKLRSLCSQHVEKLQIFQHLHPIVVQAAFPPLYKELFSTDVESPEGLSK
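A Gal4/UAS one-hybrid system in insect cells: metallothionein-promoter Gal4–ROR gamma fusion plus Photinus luciferase reporter. Copper sulfate 700 uM final, 20 hr ambient incubation, luminescent detection after 10 min with reagent.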
p53 reactivation – mutant p53 re-activation in reporter cells | AID 504706 | Potency, µM (doses to about 92.2 µM), for inactives: at the highest dose activity change, positive = activation, hits mostly activators | H1299 p53-A138V BP100-luciferase reporter, luminescence, 24 h | 320,000 compounds, 0.063% hits; also: potency is read from the fitted curve at half-maximal effect; % of control where 0% means no effect; nearly all actives have a fitted effect of over 45% in size
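H1299 (p53-null), stable ts p53-A138V + BP100-Luc; 1000 cells/well, Opti-MEM/10% FBS; cpd 4 pt, 1:5; 24 h, 37 deg C, 5% CO2; detection reagent 10 min RT; luminescence.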
ELG1 repair inh – inhibitors of ELG1-dependent DNA repair in HEK293T cells. HEK293T ELG1-luciferase reporter, luminescence, 16 h; DNA damage induced by 5-fluorouridine. Potency, µM (doses to about 46.1 µM), without a hit: top-dose activity change, negative = inhibition, hits mostly inhibitors. 330,000 compounds, 2.3% hits; also: potency is read from the fitted curve at half-maximal effect; % is scaled to controls: 0 for no effect and ±100 for the full control effect; nearly all actives have a fitted effect of over 55% in size
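Luminescence from the luciferase reporter, measured 30 min after ONE-Glo reagent at room temperature, was the read-out. Beforehand, 2,000 cells per well were exposed for 16 hr at 37 °C to 5-fluorouridine together with compound or vehicle.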
Giardia killer – Giardia lamblia killing; Giardia lamblia trophozoite viability; activity change, % at 7.66 µM, hits read low; 340,000 compounds, 0.15% hits; AID 540267; in the data active = activity change below about -80%; inconclusive = between about -30% and that limit;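 also: parasites exposed to compound for two days anaerobically before the ATP read; % is scaled to controls: 0 for no effect and ±100 for the full control effect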
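Anaerobic 48 hrs incubation at 37 deg C of 100 trophozoites/well with test compounds; ATPLite 1-Step luminescence, 15-30 min RT, reports cellular ATP as viability.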
BRCA1 expr act – increases BRCA1 expression; MCF7-BRCA1-FFLuc reporter, luminescence, 48 h; response scale: scaled: vehicle 0%, 10 µM genistein 100%; Potency, µM (doses to about 46.1 µM), inactives show at the top dose activation, actives largely listed as activators; 380,000 compounds, 1.1% hits; AID 624202; also: potency is read from the fitted curve at half-maximal effect; nearly all actives have a fitted effect of over 80% in size
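MCF7-BRCA1-FFLuc, 2000 cells/well; 2 h attach, 37 °C/5% CO2; compound 48 h; luciferase substrate 15 min; luminescence end-point. Norm. to genistein 10 microM max activation and DMSO; concentration-response curves fitted.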
VP16 counter – inhibits Gal4-VP16 luciferase reporter, ROR gamma counter-screen | Drosophila S2 Gal4-VP16 UAS-luciferase, luminescence, 20 h | Potency, µM (series often up to 53.6 µM), for inactives: at the highest dose activity, negative = inhibition, actives largely listed as inhibitors | 310,000 compounds, 3.5% hits;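 also: Gal4-VP16 expression switched on by copper sulfate through the metallothionein promoter; potency is read from the fitted curve at half-maximal effect; % is scaled to controls: 0 for no effect and ±100 for the full control effect; nearly all actives have a fitted effect of over 50% in size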
Starred values were filed as active, the others as inactive; [ ] = another dose, or the depositor's remark. Sampled rows, rich in hits. Any-hit rate of the full collection: about 7.6%. Unless noted, calls follow the shape of the dose curve; as a rule, active = well fitted curve in the direction sought with a large enough effect; inconclusive = small, poorly fitted or top-dose-only effect, or another doubt; inactive = no such curve, though single readings can be large; an effect the other way counts as inactive or inconclusive.

For COc1ccccc1-c1cnn2c(NCc3ccccc3)cc(C)nc12 the results were RORg inh 1%, p53 reactivation 5%, ELG1 repair inh 29%, Giardia killer 60, BRCA1 expr act inconclusive and VP16 counter 5%.
`CCc1ccc(C2CC(c3ccccc3)n3ncnc3N2)cc1` (stereo not drawn) gave RORg inh 18µM*, p53 reactivation -6%, ELG1 repair inh 12%, Giardia killer 28, BRCA1 expr act 6% and VP16 counter -4%.
`N#Cc1ccc(COc2cccc3cccnc23)cc1` gave RORg inh 10µM*, p53 reactivation 10%, ELG1 repair inh 13%, Giardia killer -18, BRCA1 expr act 70% and VP16 counter -2%.
Screening COc1ccccc1-c1oc2ccccc2c(=O)c1O returned RORg inh 20µM* and VP16 counter 1%.
`CC(=O)c1c(N2CCCCC2)nc(=S)n(Cc2ccccc2)c1C` gave RORg inh 11µM*, p53 reactivation -5%, ELG1 repair inh -9%, Giardia killer -8, BRCA1 expr act -9% and VP16 counter -25%.
Screening Cc1ccc(-c2ccc(CN3C(CC(C)C)C(=O)N(Cc4cn(Cc5ccco5)nn4)CCS3(=O)=O)cc2)cc1 (stereo not drawn) returned BRCA1 expr act -9%.
`CCC(C(=O)Nc1cc(Cl)ccc1OC)n1nc(-c2ccccc2)ccc1=O` (stereo not drawn) gave BRCA1 expr act -50%.
COc1cc2c(cc1OC)C(c1c(Cl)cccc1Cl)NC(=O)C2 (stereo not drawn) was read as RORg inh -9%, ELG1 repair inh 8%, Giardia killer -12, BRCA1 expr act -15% and VP16 counter -1%.
`COc1ccc(C2Nc3ccccc3C(=O)N2Cc2ccco2)cc1COc1ccc(NC(C)=O)cc1` (stereo not drawn) gave RORg inh 37%, p53 reactivation -6%, ELG1 repair inh inconclusive, Giardia killer 2, BRCA1 expr act -12% and VP16 counter -2%[0.365 µM].
For O=C(c1ccc(Cl)c(S(=O)(=O)N2CCCC2)c1)N1CCN(c2ncccn2)CC1 the results were RORg inh 3%, p53 reactivation -1%, ELG1 repair inh inconclusive, Giardia killer -6, BRCA1 expr act 0% and VP16 counter 7%.
Screening O=[N+]([O-])c1ccc(-c2ccc(/C=N/O)o2)cc1 returned RORg inh 3%, p53 reactivation 13%, ELG1 repair inh inconclusive, Giardia killer 8, BRCA1 expr act 8.9µM* and VP16 counter 22%.
OCCc1ccc(NCCc2cccs2)cc1 was read as BRCA1 expr act 8.9µM*.
CCOc1ccc(CCNC(=O)Cc2ccc(NC3=NC4CS(=O)(=O)CC4S3)cc2)cc1 (stereo not drawn) was read as RORg inh -10%, p53 reactivation 1%, ELG1 repair inh 7%, Giardia killer -9, BRCA1 expr act -3% and VP16 counter -1%.
Cc1cccc(-n2c(SCC(=O)N3CC(=O)Nc4ccccc43)nc3ccccc3c2=O)c1C was read as RORg inh inconclusive, p53 reactivation -34%, ELG1 repair inh 21µM*, Giardia killer 0, BRCA1 expr act -47% and VP16 counter 0%.
For O=C(c1ccccc1)N1N=C(c2ccc(F)cc2)CC1(O)C(F)(F)F (stereo not drawn) the results were RORg inh inconclusive, p53 reactivation 19%, ELG1 repair inh inconclusive, Giardia killer -17, BRCA1 expr act -22% and VP16 counter inconclusive.
For CCC(=O)NC1=C(Nc2ccc(N)cc2)C(=O)c2ccccc2C1=O the results were RORg inh 13µM*, p53 reactivation 21%, ELG1 repair inh inconclusive, Giardia killer -16, BRCA1 expr act -14% and VP16 counter inconclusive.
Screening CC(=O)NCc1ccc(C(=O)CCl)s1 returned RORg inh 11µM*, p53 reactivation -13%, ELG1 repair inh inconclusive, Giardia killer -12, BRCA1 expr act -11% and VP16 counter 7.1µM*.
For Cc1ccc(NC(=S)Nc2ccc(F)cc2)c(C)c1 the results were RORg inh 11µM*, p53 reactivation -2%, ELG1 repair inh -18%, Giardia killer -13, BRCA1 expr act 1% and VP16 counter inconclusive.
`COc1ccc(CCn2c(-c3ccc(C(C)(C)C)cc3)n[nH]c2=S)cc1OC` gave RORg inh 3.2µM*, p53 reactivation 15%, ELG1 repair inh inconclusive, Giardia killer 12, BRCA1 expr act 21% and VP16 counter -18%.
CCOc1ccc(NCc2nnc(SCC(=O)Nc3nc(-c4ccccc4)cs3)n2-c2ccccc2)cc1 was read as RORg inh -10%, p53 reactivation -2%, ELG1 repair inh 13%, Giardia killer 1, BRCA1 expr act -45% and VP16 counter -28%.
For Cc1cc(C)c2nc(NC(=O)c3cc(C)on3)sc2c1 the results were RORg inh 4.5µM*, p53 reactivation 0%, ELG1 repair inh inconclusive, Giardia killer -3, BRCA1 expr act 10% and VP16 counter inconclusive.
Screening CC(=O)N1CCN(C(=O)c2ccccc2NS(=O)(=O)c2ccc(F)cc2)CC1 returned p53 reactivation -4%, ELG1 repair inh 13%, Giardia killer -3 and BRCA1 expr act 7%.
`COc1ccc(-n2c(SCC(=O)Nc3nccs3)nnc2-c2ccoc2C)cc1` gave RORg inh -20%, p53 reactivation -2%, ELG1 repair inh 21µM*, Giardia killer -4, BRCA1 expr act 7% and VP16 counter 10%.
`COc1ccc(-n2nc(C(=O)NCC(=O)Nc3cccc(Cl)c3)c3ccccc3c2=O)cc1OC` gave RORg inh inconclusive, p53 reactivation 3%, ELG1 repair inh inconclusive, Giardia killer -1, BRCA1 expr act -17% and VP16 counter 11µM*.
For Cc1ccc(S(=O)(=O)N(C)CCCC(=O)Nc2ccncc2)cc1 the results were RORg inh 24%, p53 reactivation -1%, ELG1 repair inh 5.8µM*, Giardia killer -12, BRCA1 expr act 0% and VP16 counter inconclusive.
Screening Cn1cccc1C(=O)N1CCC2(CCCN(c3ccc(-c4ccccc4)cc3)C2)CC1 returned RORg inh 8% and VP16 counter -7%.
